In the library only some 0.85% were active in any assay of this set; here they are far more common.
pAkt inh: blocks phosphorylation of Akt; Neuro2A IGF-stimulated pAkt S473 HTRF, 20 min; hits give low values; activity change, % for hits at 50 µM; 0.32% of 360,000 active; AID 651550; in the data active = activity change below about -80%; inconclusive = mostly about -51% to -80%
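Neuro2A cells in DMEM with 0.5% FBS, overnight at 37 deg C, given compound at single 50 µM final, then IGF (6 nM final) for 20 min at 37 deg C. Lysed; phospho-Akt Ser473 by HTRF after 24 h, 665/615 ratio.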
IDH1 R132H inh: human IDH1 R132H inhibition | 0.093% of 390,000 active | IDH1-R132H enzyme, NADPH consumption, diaphorase/resazurin fluorescence | O75874 | Potency, µM (doses to about 76.6 µM), usual class: inhibitors | AID 602179; note: nearly all actives have a fitted effect of over 65% in size
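IDH1-R132H (0.5 ug/mL dispensed) in pH 7.5 Tris buffer was preincubated 30 min with compound, then given a substrate mix of 0.016 mM NADPH and 2 mM alpha-KG for 80 min at room temperature; remaining NADPH was read by diaphorase/resazurin fluorescence.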
GLS inhibitor: blocks human kidney-isoform glutaminase activity; 0.21% of 410,000 active; GLS enzymatic activity, qHTS titration; Potency, µM (titrated, usually from 45.5 µM), usual class: inhibitors; AID 624170
Target sequence (O94925 whole entry, looked up, canonical isoform): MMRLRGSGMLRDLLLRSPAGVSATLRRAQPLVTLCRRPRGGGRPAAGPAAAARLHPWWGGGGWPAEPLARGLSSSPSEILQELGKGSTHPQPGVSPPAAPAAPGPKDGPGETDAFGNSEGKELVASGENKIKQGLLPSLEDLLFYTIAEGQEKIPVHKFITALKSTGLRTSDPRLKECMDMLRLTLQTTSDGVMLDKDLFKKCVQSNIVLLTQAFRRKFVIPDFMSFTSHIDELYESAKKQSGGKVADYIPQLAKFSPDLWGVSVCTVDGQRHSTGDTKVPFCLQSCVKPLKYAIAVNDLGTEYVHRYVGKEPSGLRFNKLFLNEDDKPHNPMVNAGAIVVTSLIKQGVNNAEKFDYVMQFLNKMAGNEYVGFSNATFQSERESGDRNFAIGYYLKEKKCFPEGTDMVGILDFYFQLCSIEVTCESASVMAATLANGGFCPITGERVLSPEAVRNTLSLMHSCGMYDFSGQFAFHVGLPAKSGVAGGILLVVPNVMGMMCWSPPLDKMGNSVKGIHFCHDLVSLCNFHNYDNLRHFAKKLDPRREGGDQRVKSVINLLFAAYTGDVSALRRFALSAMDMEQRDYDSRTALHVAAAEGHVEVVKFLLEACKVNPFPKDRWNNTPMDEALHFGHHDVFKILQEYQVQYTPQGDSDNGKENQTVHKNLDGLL
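hKGA in 45 mM KH2PO4 pH 8.2, 0.02% Tween-20 with pin-transferred compounds; 1 mM L-glutamine (stock) plus glutamate oxidase/HRP/Amplex Red coupling added. Fluorescence read initially and after 30 min at RT.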
MmCpn inh: inhibitors of Methanococcus maripaludis chaperonin TRiC (MmCpn) | purified Mm-Cpn ATPase, ADP Transcreener TR-FRET | Potency, µM (doses to about 76.9 µM), most hits filed as inhibitors | 0.031% of 330,000 active; note: nearly all actives have a fitted effect of over 80% in size
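ATPase read-out: TR-FRET ADP immunoassay (anti-ADP Eu cryptate vs ADP-d2), ex 320 nm, em 590/665 nm; signal drops as ADP forms. Enzyme 25 nM, ATP 10 uM, 30 min at 37°C after 10 min compound preincubation.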
Glioma ERSR ind: ER stress response induction in glioma. U87-MG GRP78 promoter luciferase reporter, 16 h. Potency, µM, most hits filed as activators. 0.02% of 420,000 active. AID 602332; note: series mostly up to about 76 µM; nearly all actives have a fitted effect of over 35% in size
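ERSR induction read as luciferase luminescence (Bright-Glo, 10 min at room temperature) in stably transfected human U87-MG glioma cells exposed to compounds for 16 h, using GRP78 as sensor.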
CCT chaperon mod: modulators of cytosolic chaperonin (CCT/TRiC) activity; purified chaperonin ATPase assay, HTRF ADP detection, 30 min; activity change, % (test concentration not listed), hits read low; 0.3% of 360,000 active; AID 651819; in the data active = activity change below about -30%
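TRiC at 40 or 20 nM final (batch-dependent) in 30 mM Tris pH 7.4, 100 mM KCl, 5 mM MgCl2, 1 mM DTT, with compound at single 76 uM and 10 uM ATP, 30 min at 37 deg C. ADP detected by HTRF Transcreener, 665/615 ratio.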
Resorufin autofl: counter-screen for mutant IDH1 inhibitors: fluorescence interference; shares compounds with IDH1 R132H inh; Resorufin detection reagent fluorescence interference, cell-free; inhibition of signal, % at 51.2 µM; 750 tested, under 10 active; AID 623980
WT IDH1 inh: inhibits human wild-type IDH1, mutant selectivity check | AID 623995 | Potency, µM (doses to about 115 µM), usual class: inhibitors | WT IDH1 enzyme, NADPH diaphorase/resazurin fluorescence | shares compounds with IDH1 R132H inh | 9% of 750 active; note: nearly all actives have a fitted effect of over 55% in size
IDH1 R132H conf: confirmation of human mutant IDH1 inhibitors. shares compounds with IDH1 R132H inh. IDH1 R132H enzyme, NADPH diaphorase/resazurin fluorescence. Potency, µM (top dose mostly 76.6 µM), most hits filed as inhibitors. 83% of 750 active. AID 624002; note: nearly all actives have a fitted effect of over 50% in size
GLS confirm: confirmation of human glutaminase inhibitors. shares compounds with GLS inhibitor. biochemical glutaminase enzyme inhibition assay. Potency, µM (titrated, usually from 46.1 µM), hits mostly inhibitors. 35 tested, under 10 active. AID 624261; calls by dose curve
HRP GOx counter: coupled enzyme interference in glutaminase inhibitor counterscreen; shares compounds with GLS inhibitor; HRP/glutamate oxidase coupled Amplex Red fluorescence counterscreen; activity change, negative = inhibition, % at 46.1 µM; 35 tested, under 10 active
GLS HEK tox: HEK-293 cytotoxicity, glutaminase hit confirmation; activity change, negative = cytotoxicity, % at 46.1 µM; HEK-293 viability, CellTiter-Glo luminescence, 24 h; 35 tested, under 10 active; shares compounds with GLS inhibitor
A number is an active result; - = inactive; ? = inconclusive; . = not tested or not shown. Unless noted, calls come from the whole dose curve; as a rule, active = well fitted curve in the direction sought with a large enough effect; inconclusive = small, poorly fitted or top-dose-only effect, or another doubt; inactive = no such curve, though single readings can be large; an effect the other way counts as inactive or inconclusive.

SMILES	pAkt inh	IDH1 R132H inh	GLS inhibitor	MmCpn inh	Glioma ERSR ind	CCT chaperon mod	Resorufin autofl	WT IDH1 inh	IDH1 R132H conf	others
COc1ccc(CC(=O)Nc2cc(Cl)ccc2N2CCCC2)cc1	-	-	-	-	-	-	.	.	.
Cc1nc(C)c(CC(=O)N2CCOc3ccc(CN4CCN(c5ccccn5)CC4)cc3C2)s1	.	.	.	.	-	.	.	.	.
Cc1ccc(SCc2[nH]nc3c2C(c2cccnc2)C(C#N)=C(N)O3)cc1 (configuration not stated)	-	-	-	-	-	-	.	.	.
COc1cc(/C=C2\SC(c3ccccc3)=NC2=O)cc(Cl)c1O	-	58µM	8.9µM	-	-	-43	-	-	45µM
O=C(CSc1nnnn1C1CC1)N1CCN(c2ccccc2F)CC1	-	-	-	-	-	-	.	.	.
COc1ccc(NS(=O)(=O)c2cc(N)ccc2N2CCCC2)cc1	-	-	?	-	-	-	.	.	.	GLS confirm=-;HRP GOx counter=?;GLS HEK tox=-
COCCN1C(=O)c2[nH]nc(-c3cc(C)ccc3O)c2C1c1ccc(C(C)C)cc1 (configuration not stated)	.	?	-	.	-	.	-	-	31.6µM
COc1ccccc1NS(=O)(=O)c1ccc(O)c(NC(=S)NCC2CCCO2)c1 (configuration not stated)	-	-	?	-	-	-	.	.	.	GLS confirm=-;HRP GOx counter=-;GLS HEK tox=-
Cc1ccc(NC2(c3nnnn3-c3c(C)cccc3C)CCCCC2)cc1	-	58.5µM	-	-	-	-	-	-	-
O=C(O)/C=C/c1ccc(S(=O)(=O)Nc2ccc3[nH]c(=O)[nH]c3c2)cc1	-	-	?	-	-	-	.	.	.	GLS confirm=-;HRP GOx counter=-;GLS HEK tox=-
O=C(NC1CCCCC1)C(c1ccco1)N(C(=O)c1csnn1)c1ccccc1 (configuration not stated)	-	-	-	-	-	-	.	.	.
COc1cc2c(c3oc(-c4ccccc4)cc(=O)c13)C=CC(C)(C)O2	-	40µM	-	.	-	-	-	28µM	22µM
Cc1cccc(/C=C/C(=O)c2ccc([N+](=O)[O-])o2)c1	-	4.5µM	-	-	-	-	-	22µM	2µM
Cc1c(C(=O)N2CCCCC2)sc2ncnc(NCCN(C)C)c12	.	.	.	.	-	.	.	.	.
Cc1ccc(NC(=O)CNc2cccc(C)c2C)c(C)c1	-	-	-	-	-	-	.	.	.
COc1cc([C@@H]2[C@H]3CNCC=C3C(C#N)=C(N)C2(C#N)C#N)ccc1OC(C)C	-	?	-	-	-	-	.	.	.
COc1ccc2cc(CN(C(=O)c3cc(C)nn3C)C3CC3)c(-c3ccc(Cl)cc3)nc2c1	.	.	.	.	-	.	.	.	.
Cc1ccc(CN2CCSc3ccc(C(=O)N4CCN(c5ncccn5)CC4)cc32)cc1	-	?	-	-	-	-	-	-	16µM
O=C(c1ccccc1-n1cccn1)N1CCOc2c(cc(-c3ncc(C(F)(F)F)cc3Cl)cc2OCC2CCCO2)C1 (configuration not stated)	.	.	.	.	-	.	.	.	.
Cc1ccc2c(c1)CN(CCNC(=O)C(C)Oc1ccccc1)CC(C)O2 (configuration not stated)	.	.	.	.	-	.	.	.	.
COc1ccc(C(=O)NCC2Cc3cccc(-c4cncnc4)c3O2)c(OC)c1OC (configuration not stated)	.	.	.	.	-	.	.	.	.
COc1ccc(NS(=O)(=O)c2ccc3c(c2)[C@H]2C=CC[C@H]2[C@@H](c2ccc(C(=O)O)cc2)N3)cc1	-	-	10µM	-	-	-	.	.	.	GLS confirm=3.3µM;HRP GOx counter=-;GLS HEK tox=-
CC(C)(C)NC(=O)CSc1nc2ccc(Nc3nc(N4CCOCC4)nc(N4CCOCC4)n3)cc2s1	-	?	-	-	-	-	-	-	20µM
CCOc1ccc(N=C(C)Nc2ccc(OCC)cc2)cc1	.	.	-	.	-	.	.	.	.
COc1ccc(-c2c3c(nc4sc5c(=O)[nH]c(C)nc5c24)CCC3)cc1	-	21µM	-	-	-	-	-	-	7.1µM
SMILES	pAkt inh	IDH1 R132H inh	GLS inhibitor	MmCpn inh	Glioma ERSR ind	CCT chaperon mod	Resorufin autofl	WT IDH1 inh	IDH1 R132H conf	others
COc1ccc(NS(=O)(=O)c2cc(N)ccc2N2CCOCC2)cc1	-	-	-	-	-	-	.	.	.
CCOC(=O)c1ccc(N2C(=O)c3[nH]nc(-c4ccccc4)c3C2c2cccs2)cc1 (configuration not stated)	.	?	-	.	-	.	-	-	-
OCCCNCc1cc2cc3c(cc2nc1N1CCN(c2cccc(Cl)c2)CC1)OCO3	.	.	.	.	-	.	.	.	.
CC(C)Cc1nc2cc(NS(=O)(=O)N(C)C)cc(C(=O)N3CCc4ccccc4C3)c2n1C	.	.	.	.	-	.	.	.	.
CCOC(=O)c1ccc(N2C(=O)c3n[nH]c(-c4ccco4)c3C2c2ccc(C)cc2)cc1 (configuration not stated)	.	-	-	.	?	.	.	.	.
Cc1cc(C)c(C(=O)NCc2nc(-c3cccc(NC(=O)C4CCCN(C)C4)c3)oc2C)[nH]1 (configuration not stated)	.	.	.	.	-	.	.	.	.
O=C1CN(c2nc(-c3cccs3)nc3sc4c(c23)CCCC4)CCN1	-	52µM	-	-	-	-	-	?	28µM
CCOc1cc(/C=N/NC(=O)C(=O)N/N=C/c2ccc(O)c(OCC)c2)ccc1O	-	-	-	-	-	-	.	.	.
COc1ccccc1NS(=O)(=O)c1cc(NC(=O)c2cc[n+]([O-])cc2)ccc1N1CCCC1	-	-	11µM	-	-	-	.	.	.	GLS confirm=-;HRP GOx counter=-;GLS HEK tox=-

Screening data from PubChem BioAssay.
